CYP2C19 inhib – blockers of cytochrome P450 2C19 activity – biochemical, luminescence, ADME assay, primary screen | P33261 | CYP2C19 Supersomes, luciferin-H EGE luminescence, 30 min | inhibition, % at 5 µM | 96,000 tested, 21% active | AID 778, 2007;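 active = CYP2C19 inhibition above a set limit at 5 µM in the primary screen, cut at about 50% in these data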;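 note: plate controls were negative control wells for no effect and 2.5 mM tranylcypromine positive control for full effect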
Target sequence (P33261 whole entry, looked up): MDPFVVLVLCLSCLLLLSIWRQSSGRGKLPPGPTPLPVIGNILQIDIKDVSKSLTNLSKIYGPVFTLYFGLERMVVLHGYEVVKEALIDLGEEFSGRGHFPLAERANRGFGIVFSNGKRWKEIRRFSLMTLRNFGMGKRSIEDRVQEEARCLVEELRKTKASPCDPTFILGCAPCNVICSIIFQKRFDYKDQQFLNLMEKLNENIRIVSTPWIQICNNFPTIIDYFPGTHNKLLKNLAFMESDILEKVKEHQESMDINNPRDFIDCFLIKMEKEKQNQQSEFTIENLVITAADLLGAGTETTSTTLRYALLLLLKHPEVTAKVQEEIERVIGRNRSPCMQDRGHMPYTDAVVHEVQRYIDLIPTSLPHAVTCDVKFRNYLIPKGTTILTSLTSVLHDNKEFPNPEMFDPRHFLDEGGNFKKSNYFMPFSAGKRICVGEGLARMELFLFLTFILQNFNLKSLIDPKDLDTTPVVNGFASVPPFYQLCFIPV
CYP2C9 activ – human CYP2C9 activators, primary screen, biochemical, luminescence; activation factor at 5 µM; recombinant CYP2C9, luciferin-H conversion; active compounds read high; factor 1 = untreated enzyme, 0 = blocked; 96,000 tested, 1.4% active; AID 1024, 2008; Cytochrome P450 2C9 (Homo sapiens), P11712;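 active = activation factor of 2 or more for CYP2C9 at a 5 µM dose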;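 note: 0 = sulfaphenazole-blocked wells and 1 = vehicle-only wells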
CYP2C19 activ – human CYP2C19 activators, primary screen, biochemical, luminescence; Cytochrome P450 2C19 (Homo sapiens), P33261; recombinant CYP2C19, luciferin-H EGE luminescence; active compounds read high; 0 = fully inhibited enzyme, 1 = untreated enzyme; activation factor at 5 µM; 96,000 tested, under 10 active; AID 1025, 2008;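 active = activation factor of at least 2 at 5 µM in the primary screen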;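 note: 0 = wells with 2.5 mM tranylcypromine and 1 = vehicle-only wells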
Mac1 fbg enh – enhancers of CD11b/CD18 adhesion to fibrinogen, primary screen, K562 cells, luminescence; activation, % at 10 µM; 93,000 tested, 0.07% active; Integrin beta-2 (Homo sapiens) + Integrin alpha-M (Homo sapiens), P05107+P11215; AID 1499, 2009; ATPlite luminescence;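 active = 10 µM primary screen giving 50% or more activity, confirmed by 40% or more on retest at that dose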
Mac1 fbg inh – inhibitors of CD11b/CD18 adhesion to fibrinogen, primary screen, K562 cells, luminescence; Integrin beta-2 (Homo sapiens) + Integrin alpha-M (Homo sapiens), P05107+P11215; ATPlite luminescence; Mn2+ added to activate the integrin; inhibition, % at 10 µM; 93,000 tested, 0.54% active; AID 1497, 2009;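 active = primary inhibition of 50% or more at 10 µM, then 40% or more on retest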
CYP2C9 inh – blockers of cytochrome P450 2C9 activity – biochemical, luminescence, ADME assay, primary screen | 96,000 tested, 20% active | CYP2C9 Supersomes, luciferin-H conversion | inhibition, % at 5 µM | AID 777, 2007 | P11712;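 active = blocking of liver enzyme CYP2C9 beyond about 50% at 5 µM, limit read from the data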
The depositor's hits bear a star; . = not tested or not shown. Most compounds without a hit are left out; they make up all but 28% or so of the library.

SMILES | CYP2C19 inhib | CYP2C9 activ | CYP2C19 activ | Mac1 fbg enh | Mac1 fbg inh | CYP2C9 inh
CCCSc1nc(C)c(-c2csc(C(C#N)=C3CCCC3)n2)cc1C#N | 13 | 0.7 | 0.9 | -5 | 31 | 28
CSc1ccc(Cl)c(C(=O)OCC(=O)NCc2ccco2)c1 | 93* | 0.6 | 0.1 | 16 | 4 | 43
Cc1ccc(N(C(=O)Nc2ccccc2)C2=NCC(C)S2)cc1 (centres undefined) | 71* | 0.1 | 0.3 | 4 | 3 | 86*
O=S(=O)(NCc1ccccc1)c1cccc2cccnc12 | 79* | 0.2 | 0.2 | 2 | -4 | 78*
Cc1ccc(S(=O)(=O)NC(CC(=O)n2nc(C)cc2C)c2ccccc2)cc1 (centres undefined) | 100* | 0.1 | 0 | -1 | 5 | 94*
Cc1cc(NC(=O)CSc2nnc(C(C)N(C)C)n2Cc2ccccc2)no1 (centres undefined) | 6 | 0.9 | 0.9 | -1 | -2 | 5
N#Cc1cc2c(nc1SCc1cccnc1)CCCC2 | 78* | 0.4 | 0.2 | 0 | -9 | 60*
O=[N+]([O-])c1ccc(N2CCN(CCO)CC2)cc1Sc1nc2ccccc2[nH]1 | 37 | 0.4 | 0.6 | . | . | 56*
Cc1cccc(NC(=O)c2cccc(NS(=O)(=O)c3ccc(Cl)cc3)c2)c1 | 99* | 0 | 0 | -3 | 50 | 97*
O=C(Cn1cc2c(n1)CCCC2)NCc1cccnc1 | 11 | 0.9 | 0.9 | 2 | 20 | 14
CCOC(=O)Cc1csc(NC(=O)CSc2nnnn2-c2ccc(CC)cc2)n1 | 88* | 0.2 | 0.1 | -4 | 8 | 77*
COC(=O)CSc1n[nH]c(-c2ccncc2)n1 | 61* | 0.4 | 0.4 | -3 | -3 | 65*
CCn1c(SCC(=O)Nc2ncc(C(F)(F)F)cc2Cl)nnc1-c1cccc(C)c1 | . | . | . | 2 | 7 | .
CCN1CCN(c2nc3c(c(=O)n(C)c(=O)n3C)n2CCSc2nccc(C)n2)CC1 | -2 | 0.9 | 1 | -1 | -7 | 8
Cc1ccc(Oc2ccc(NC(=O)Cn3ccsc3=N)cc2)cc1 | -35 | 1.1 | 1.3 | -4 | 21 | -14
O=C(c1cccc(Cl)c1)c1nn(-c2ccccc2)c(=O)cc1C(F)(F)F | 42 | 0.7 | 0.6 | . | . | 28
CCOc1cc(S(=O)(=O)N2CCCCC2)ccc1Cl | 71* | 2.5* | 0.3 | -4 | 2 | -148
Cc1cc(C)c2oc(-c3cccc(NC(=O)c4ccc(F)cc4)c3)nc2c1 | -12 | 1.1 | 1.1 | -4 | -2 | -10
CC(C)=CC(=O)Nc1ccc(Br)cc1 | 23 | 0.3 | 0.8 | 0 | 4 | 73*
CCC(C)(C)NC(=O)Cc1ccc(C)cc1 | 44 | 0.9 | 0.6 | 2 | -18 | 6
O=C(c1cccnc1)N1CCN(C(=O)c2ccccc2F)CC1 | 51* | 0.3 | 0.5 | -4 | -11 | 65*
c1ccc(C(CN2CCOCC2)c2ccccc2)cc1 | 58* | 0.8 | 0.4 | -1 | -9 | 15
CC(C)(C)C1=Nn2c(nnc2C2CCCCC2)SC1 | 68* | 0.6 | 0.3 | 2 | 4 | 45
Cc1ccccc1-n1nc(C)c2cc(C(=O)N3CCN(S(=O)(=O)c4ccc(Cl)cc4)CC3)sc21 | 47 | 0.3 | 0.5 | . | . | 66*
Cc1cc(C)cc(NC(=O)c2ccc(S(=O)(=O)C(F)F)cc2)c1 | . | . | . | 7 | -7 | .
SMILES | CYP2C19 inhib | CYP2C9 activ | CYP2C19 activ | Mac1 fbg enh | Mac1 fbg inh | CYP2C9 inh
Cc1cccc(N2CCN(C(=O)n3ccnc3)CC2)c1C | 100* | 0.1 | 0 | 1 | -7 | 86*
CCOC(=O)CNc1c(-c2ccc(F)cc2)nc2cnccn12 | 60* | 0.6 | 0.4 | 7 | -9 | 38
CC(=O)NC(Cc1c[nH]c2ccccc12)C(=O)OCC(=O)Nc1cc(C)on1 (centres undefined) | 87* | 0.2 | 0.1 | 0 | -10 | 84*
c1ccc(Cn2nnnc2CN2CCOCC2)cc1 | 12 | 1.1 | 0.9 | . | . | -6
CC(=O)c1cccc(N(CC(=O)O)S(C)(=O)=O)c1 | -6 | 1.1 | 1.1 | -2 | -29 | -9
O=S(=O)(c1ccc(C2CCCCC2)cc1)N1CCCC1 | -2 | 0.8 | 1 | -5 | -6 | 22
CCCC(=O)Nc1ccc(N2CCN(C(=O)c3cccs3)CC2)cc1 | 28 | 0.6 | 0.7 | 2 | -17 | 45
CC(=O)Nc1ccccc1-c1nc2ccccc2nc1OCC(=O)c1ccc(Cl)cc1 | . | . | . | 14 | 6 | .
COc1cc(C(=O)Oc2ccccc2/C=N/NC(=O)c2ccc(C)c(Cl)c2)cc(OC)c1OC | . | . | . | 11 | -20 | .
Cc1ccc(NC(=O)Cn2c(=O)cnc3ccccc32)cc1S(=O)(=O)N(C)C | . | . | . | -6 | 15 | .
Cc1ccccc1-n1nc(C)c2cc(C(=O)N3CCN(S(=O)(=O)c4ccc(F)cc4)CC3)sc21 | 11 | 0.2 | 0.9 | -2 | 8 | 75*
O=C(NCCCN1CCOCC1)C(C(=O)c1ccccc1)n1ccccc1=O (centres undefined) | 4 | 0.9 | 1 | 2 | 21 | 6
COc1cccc(CNCC(=O)N2C(C)CCCC2C)c1 (centres undefined) | 49 | 0.9 | 0.5 | -2 | -7 | 12
Cc1cccc(C(=O)NC2CC3CCCC(C2)N3S(=O)(=O)c2ccccc2)c1 (centres undefined) | 97* | 0.1 | 0 | -1 | -49 | 91*
CNc1nc(C)c(C#N)c(-c2ccccc2)c1C(C)=O | 55* | 0.7 | 0.5 | -1 | -2 | 33
O=C(Nc1ccccc1Cl)c1cccs1 | -10 | 1.1 | 1.1 | -3 | -4 | -10
Cc1ccc(-n2c(SCC(N)=O)nnc2-c2ccc(S(=O)(=O)N3CCCCC3)cc2)c(C)c1 | 8 | 0.2 | 0.9 | 1 | 0 | 82*
COc1ccc(C(C(=O)NC2CCCCC2)N(C(=O)c2sc(C)nc2C)c2ccccc2C)cc1 (centres undefined) | 16 | 1.1 | 0.8 | . | . | -7
CC1CCN(S(=O)(=O)c2ccc(S(=O)(=O)NCC(=O)C(C)(C)C)cc2)CC1 | 15 | 0.8 | 0.9 | -3 | 2 | 15
O=C(Nc1ccccc1)Nc1ccc(C(=O)N2CCOCC2)cc1 | 44 | 0.9 | 0.6 | . | . | 13
O=C(CN1C(=O)c2ccccc2C1=O)N1CCOCC1 | 10 | 0.8 | 0.9 | -7 | -6 | 15
CCOc1ccc(C(CCc2ccccc2)NC(=O)c2ccccc2)cc1OCC (centres undefined) | 76* | 0.3 | 0.2 | -2 | -3 | 68*

Assay outcomes (PubChem)
